Bioassay records: PubChem, NMMLSC
An excerpt weighted towards active compounds, which were near 3.5% of everything screened.
Autofluor counter: flagged as autofluorescent in microsphere protease counterscreen. compound autofluorescence counterscreen, microsphere flow cytometry; stronger effect = higher value. AID 624483. 360,000 compounds, 3.1% hits. fluorescence intensity (no concentration beside the values); in the data active means fluorescence intensity above about 16000; inconclusive means no clear call, values can overlap the other calls
Anthrax LF prot: inhibitors of Bacillus anthracis lethal factor protease; P15917; multiplex microsphere protease cleavage assay, LF; inhibition, % at 10 µM; 360,000 compounds, 0.12% hits; AID 588501
Target sequence (P15917 whole entry, looked up): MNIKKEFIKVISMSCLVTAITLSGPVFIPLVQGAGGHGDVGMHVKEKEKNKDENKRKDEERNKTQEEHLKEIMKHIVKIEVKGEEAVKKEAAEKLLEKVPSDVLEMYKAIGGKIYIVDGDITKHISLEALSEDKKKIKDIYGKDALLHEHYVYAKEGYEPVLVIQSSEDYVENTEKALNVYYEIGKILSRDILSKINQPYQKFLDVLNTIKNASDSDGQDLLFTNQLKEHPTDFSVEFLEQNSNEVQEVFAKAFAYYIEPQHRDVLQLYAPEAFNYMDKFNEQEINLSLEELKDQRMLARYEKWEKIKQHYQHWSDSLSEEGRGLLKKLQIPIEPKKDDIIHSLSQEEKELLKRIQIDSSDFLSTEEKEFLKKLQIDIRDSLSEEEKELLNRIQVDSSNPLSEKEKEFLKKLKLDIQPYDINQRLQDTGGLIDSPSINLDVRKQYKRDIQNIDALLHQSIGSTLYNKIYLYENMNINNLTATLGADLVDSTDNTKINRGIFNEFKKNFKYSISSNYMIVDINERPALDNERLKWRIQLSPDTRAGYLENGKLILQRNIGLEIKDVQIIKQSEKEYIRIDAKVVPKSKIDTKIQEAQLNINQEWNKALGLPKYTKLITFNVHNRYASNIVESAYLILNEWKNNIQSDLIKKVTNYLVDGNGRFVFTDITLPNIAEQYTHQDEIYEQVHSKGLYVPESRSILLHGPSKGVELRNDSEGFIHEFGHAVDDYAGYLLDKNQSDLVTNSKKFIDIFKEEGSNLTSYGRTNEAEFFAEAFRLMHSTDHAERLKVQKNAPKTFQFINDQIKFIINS
BoNT A protease: BoNT A light chain protease inhibition | multiplex microsphere protease substrate cleavage, flow cytometry | inhibition, % at 10 µM | 360,000 compounds, 0.17% hits | AID 588499
BoNT F protease: blocks Botulinum neurotoxin F light chain protease; 360,000 compounds, 0.22% hits; Multiplex microsphere protease cleavage assay, flow cytometry; inhibition, % at 10 µM; in the data active means inhibition above about 35%, passing the limit was not always enough; inconclusive means no clear call, values can overlap the other calls
Of the large screens only hits and unclear results are named; the others gave an inactive call. Unless noted, no stated cut-off is given here; in the data, active means inhibition above about 30%; inconclusive means no clear call, values can overlap the other calls; inactive means below that.

CCOc1ccc(NC(=O)CN(C)C(=O)C2CC(=O)N(Cc3ccco3)C2)cc1OCC (configuration not stated)	Autofluor counter inconclusive
O=C(c1cccn2c(=O)c3ccccc3nc12)N1CCN(Cc2ccc3c(c2)OCO3)CC1	Autofluor counter 20636
N#Cc1c2n(c3c(=O)n(Cc4ccc(Cl)cc4)cnc13)CCCCC2	none
COCCNC(=O)c1cc2c(=O)n3cccc(C)c3nc2n(Cc2ccncc2)c1=N	none
CCCN1C(=O)C(=O)c2cc(Cl)ccc21	none
CCOC(=O)C(C)n1cnc2c(nnn2Cc2ccc(C)cc2)c1=O (configuration not stated)	Autofluor counter 20875, BoNT A protease inconclusive
CCn1c(-c2cc(-c3cccc(OC)c3)nc3ccccc23)n[nH]c1=S	Autofluor counter 19974
Cc1cc(NC(=O)Cn2nnc3sc4c(c3c2=O)CCCC4)no1	Autofluor counter 17027
CC1CCCN(C(=O)C(=O)c2cn(CC(=O)N3CCCCCC3)c3ccccc23)C1 (configuration not stated)	BoNT A protease 35
COc1ccc(C2(CNC(=O)c3ccc(OC)c([N+](=O)[O-])c3)CCOCC2)cc1OC	Autofluor counter 21598, BoNT A protease inconclusive
Cc1ccc(C)c2c1cc(C)c1nnc(SCc3ccccn3)n12	Autofluor counter 26246
CCN(CC)c1ccc(NC(=O)c2ccc3c(c2)OCO3)cc1	none
CC1(C)CC(CC(=O)O)(c2ccc(F)cc2)CCO1 (configuration not stated)	none
C=CCc1c(C)nc2cc(-c3ccc(C)cc3)[nH]n2c1=O	BoNT F protease inconclusive
Cc1ccc(C(=O)Nc2nc(C(N)C(C)C)cs2)cc1 (configuration not stated)	none
Cc1ccc(S(=O)(=O)NC(=NCC(=O)O)c2ccc(F)cc2)cc1	Autofluor counter 25722
Cc1c(Cl)cccc1NC(=O)Cn1c(CCC(=O)O)ccc1-c1ccccc1	BoNT F protease 48.3
O=C(O)CCC(=O)CCC(=O)c1ccccc1	Autofluor counter 23543, BoNT A protease inconclusive
CCCSc1nc(C)cc(=O)[nH]1	BoNT F protease inconclusive
CCCc1c(C(=O)N/N=C/c2ccccc2C(F)(F)F)nnn1-c1nonc1N	none
Cc1cc2cc(C)c3nnc(SCc4ccccn4)n3c2cc1C	none
Cc1ccc(S(=O)(=O)N2CCC(C(=O)NCc3ccncc3)CC2)cc1	Autofluor counter 21375
O=C(CSc1nnc(-c2cccs2)n1C1CC1)NCC1CCCO1 (configuration not stated)	none
CC(=O)c1cnc(-c2cccc(Cl)c2)s1	none
N#Cc1ccc(OCC(=O)OCC(=O)c2ccc[nH]2)cc1	none
CCOC(=O)c1oc2cccc(O)c2c1CN1CCOCC1	none
Cc1sc2nc(CN(Cc3ccccc3)C(=O)NC3CCCCC3)[nH]c(=O)c2c1C	BoNT F protease 38
COc1ccc(CCN(C)C(=O)CSc2nc3ccccc3c(=O)n2CC2CCCO2)cc1OC (configuration not stated)	none
CC(C)[C@H](NC(N)=O)C(=O)Nc1cccc(S(=O)(=O)NC2=NCCCCC2)c1	none
COc1cc(N)c(Cl)cc1C(=O)NC1CCN(Cc2ccccc2)CC1	none
N#Cc1c(NC(=S)NC(=O)Cc2cccs2)sc2c1CCCCC2	Autofluor counter 20268
O=C(c1ccco1)N1CCN(C2CC(=O)N(c3ccc4c(c3)OCO4)C2=O)CC1 (configuration not stated)	Autofluor counter 22383
O=C(CCN1CCOCC1)c1ccccc1	none
CCOC(=O)c1ccc(NC(=O)C(C)NS(=O)(=O)c2ccc(OC)cc2)cc1 (configuration not stated)	Autofluor counter 16181
CCCOc1ccc(C(F)(F)F)cc1NC(=O)CCc1c(C)noc1C	none
COc1ccc(CNCC(O)(c2ccccc2)c2ccc(F)cc2)cc1 (configuration not stated)	none
O=C(C1CCN(S(=O)(=O)c2cccs2)CC1)N1CCN(c2ccccc2)CC1	Autofluor counter 16746
COC(=O)c1ccc(CSc2nnc(N)s2)cc1	none
Brc1ccc(-c2nnc(-c3cccnc3)o2)cc1	BoNT F protease inconclusive
O=C(CCCn1c(=S)[nH]c2ccccc2c1=O)NC1CCCC1	Autofluor counter 16938
CC1=CC(c2ccccc2)n2nc(NS(=O)(=O)c3ccc(C)cc3)nc2N1 (configuration not stated)	none
COc1ccc(C(=O)Nc2ccccc2C(=O)N(Cc2ccco2)C(C(N)=O)C(C)C)cc1 (configuration not stated)	Autofluor counter 22943
Cc1ccc(NS(=O)(=O)c2cccc(C(=O)O)c2)c(C)c1	none
CC1(Br)C(Sc2ccccc2[N+](=O)[O-])=Nc2ccccc21 (configuration not stated)	none
CC(C)(Oc1ccc(Cl)cc1)C(=O)OCC(=O)Nc1ncc(Cl)cc1Cl	Autofluor counter 22776
COCCCn1c(SCC(=O)NC2CCCC2)nnc1-c1cccs1	none
COc1ccc(N(CC(=O)NC2CCCC2)C(=O)Cn2nnc(-c3ccc(F)cc3)n2)cc1OC	none
COc1cccc(N2CCN(C(=O)C3C4C=CC5(CN(Cc6ccccc6Cl)C(=O)C35)O4)CC2)c1 (configuration not stated)	Autofluor counter 23129
OC(CCCCN1CCCCC1)c1ccccc1 (configuration not stated)	Autofluor counter 22737, BoNT A protease inconclusive
CCOc1cc(NS(=O)(=O)c2ccc(NC(C)=O)cc2)c(OCC)cc1NC(=O)C(C)C	Autofluor counter 20625
Fc1ccc2c(c1)[C@H]1OCC[C@H]1[C@@H](c1ccco1)N2	Autofluor counter 23934
COc1ccc(S(=O)(=O)NC2CCCC2)c(OC)c1	none
Cc1nnc2c3ccccc3c(-c3cccc4ccccc34)nn12	Autofluor counter 19934, BoNT A protease inconclusive
O=C(Nc1ccc2c(c1)OCO2)C1CC(c2cccc(Br)c2)=NO1 (configuration not stated)	BoNT F protease inconclusive
O=C(CN(Cc1ccc(Br)cc1)S(=O)(=O)c1ccccc1)NCc1ccccn1	none
CCCC(=O)Nc1nnc(S(=O)(=O)N(CC(C)C)c2ccccc2)s1	none
NC(=O)C1CCN(C(=O)c2ccc3nc(-c4ccccc4)c(-c4ccccc4)nc3c2)CC1	none
CS(=O)(=O)N1CCN(c2ccccc2NC(=O)c2ccc(-c3ccc(Br)cc3)o2)CC1	Autofluor counter 16514
